# Assay outcomes from PubChem.
# ClpP mod – qHTS Assay for Activators of ClpP; ATP-dependent Clp protease proteolytic subunit (Bacillus subtilis (strain 168)), P80244; purified B. subtilis ClpP, FRET peptide cleavage, 20 min; Potency, µM (titrated, usually from 57.5 µM); 340,000 compounds, 1.9% hits; AID 651965, 2013; active = well fitted falling curve with a large enough effect; inconclusive = small, poorly fitted or top-dose-only effect; inactive = no such curve, though single readings can be large or run the other way; note: the source files actives as falling curves though it sought activators and does not explain the sign; nearly all actives have a fitted effect of over 65% in size
# Target sequence (P80244 whole entry, looked up): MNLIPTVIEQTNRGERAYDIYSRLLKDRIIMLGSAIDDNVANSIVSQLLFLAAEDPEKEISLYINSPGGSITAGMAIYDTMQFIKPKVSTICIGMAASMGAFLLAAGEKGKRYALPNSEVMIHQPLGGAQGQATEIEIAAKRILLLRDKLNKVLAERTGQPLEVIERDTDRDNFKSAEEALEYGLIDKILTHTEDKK
#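 ClpP 10 microg/mL final, pH 8 Tris/KCl buffer with BSA, glycerol, Tween-20; compound pinned in; FRET-FV substrate; RT 20 min; Ex320/Em430; ΔFRET vs ADEP 5.8 microM, DMSO, no enzyme.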
# DT40 TDP1 CPT – DT40-hTDP1 cell growth loss with CPT | chicken DT40 Tdp1-/-;hTDP1 cells + 20 nM CPT, ATP luminescence, 48 h | Potency, µM (series often up to 46.2 µM), actives largely listed as inhibitors | 420,000 compounds, 12% hits | AID 686979; note: nearly all actives have a fitted effect of over 55% in size
#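 Chicken DT40 Tdp1-/- cells complemented with human TDP1, 400 cells/well, exposed to compounds plus 20 nM camptothecin for at least 48 h at 37 C; viability read as ATP content by CellTiter-Glo luminescence.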
# IL-1B inflam inh – inhibitors of inflammasome signaling (IL-1 beta secretion). 360,000 compounds, 4.7% hits. activity change, % at 57.5 µM. THP-1 LPS/ATP IL-1B secretion, AlphaLISA, 16 h; stronger effect = lower value. AID 743279; in the data active = activity change below about -50%; inconclusive = mostly about -30% to -49%
#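 Secreted IL-1B measured by AlphaLISA bead assay after 16 h compound exposure of THP-1 cells; compounds (final up to 57.5 uM) added 1 h before LPS (250 ng/mL) and ATP (1.25 mM) stimulation; lower signal means less secretion.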
# TDP1 cell noCPT – qHTS for Inhibitors of human tyrosyl-DNA phosphodiesterase 1 (TDP1): qHTS in cells in absence of CPT; DT40 Tdp1-/- hTDP1 cells, no CPT, ATP luminescence, 48 h; Potency, µM (titrated, usually from 46.2 µM), hits mostly inhibitors; 420,000 compounds, 15% hits; AID 686978, 2013; note: nearly all actives have a fitted effect of over 55% in size
#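 Chicken DT40 Tdp1-/- cells complemented with human TDP1, screened without camptothecin (DMSO vehicle only), 400 cells/well. Compounds pin-transferred, cells incubated at 37 °C for at least 48 hr. Growth read as ATP-dependent luminescence (CellTiter-Glo, 30 min at RT).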
# D3 ag – activates the human D3 dopamine receptor; P35462; D3R DiscoveRx beta-arrestin cells, luminescence, 90 min; 410,000 compounds, 0.58% hits; max activation, %; AID 652048; in the data active = max activation above about 30%
#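 Agonist-mode cell screen: cells plated at 1500/well and incubated overnight at 37 °C, then exposed to library compounds for 90 min at 37 °C. Detection reagent was added for 30–60 min at room temperature, and luminescence was read.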
# D3 antag – blocks the human D3 dopamine receptor | 360,000 compounds, 2.5% hits | D3R cells, DiscoveRx beta-arrestin luminescence, antagonist mode; stronger effect = lower value | max response, negative = inhibition, % | P35462; in the data active = max response below about -50%; inconclusive = no clear call, values can overlap the other calls
#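 Cells plated overnight at 1500 cells/well, then exposed to library compounds with dopamine controls for 90 minutes at 37 degrees C. DiscoveRx reagent added for 30–60 minutes at room temperature; luminescence read, quantitative HTS format.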
# Hits are given with their value; 0 = inactive; ? = inconclusive; - = no result shown; [ ] = remark or other dose. Only some compounds are listed: those with a hit (about 21% of all), similar ones and a draw of the others. Unless noted, calls come from the whole dose curve; as a rule, active = well fitted inhibition curve with a large enough effect; inconclusive = small, poorly fitted or top-dose-only effect; inactive = flat fitted curve, though single readings scatter.
SMILES,ClpP mod,DT40 TDP1 CPT,IL-1B inflam inh,TDP1 cell noCPT,D3 ag,D3 antag
O=S1(=O)c2c(Oc3cccc4ccccc34)cccc2OC(COCc2ccccc2)CN1C1CCCC1 (configuration not stated),0,6.5µM,0,6.5µM,0,0
CCOC(=O)C1CCN(C(=O)C2CCN(C3=NS(=O)(=O)C(c4ccc(C)c(C)c4)=C3C)CC2)CC1,0,16µM,-,?,0,-
CCCNC(=S)N1CCN(c2nc(C)nc3sc4c(c23)CCCC4)CC1,-,?,-74,?,0,0
COC(=O)C1=NN[C@H](C(=O)OC(C)(C)C)[C@H]1c1ccccc1,16µM,0,0,0,0,0
CCN(CC)S(=O)(=O)c1cc(NC(=O)c2ccc(Br)s2)ccc1C,-,?,0,16µM,0,0
COc1ccc(-c2ccc3c(c2)C2CC3CCN2C(=O)C(C)(C)C)cc1 (configuration not stated),0,?,0,21µM,0,0
CCCCCC(=O)O/N=C(\C)c1ccn(S(=O)(=O)c2ccccc2)c1,0,15µM,0,0,0,0
CCOc1cc(C)cc2oc(=O)cc(-c3ccccc3)c12,0,13µM,0,21µM,0,0
Nc1c(C(=O)Nc2cccc(F)c2)c2ccccn2c1C(=O)c1ccccc1,0,0,-,0,0,-
COc1ccc(CNC(=O)c2cc3cccc(OC)c3oc2=N)cc1,0,0,0,?,0,0
Cc1ccc2c(c1)c1nnc(SCC(=O)N3CCN(c4ccc(F)cc4)CC3)nc1n2CC(=O)O,0,0,0,0,0,0
CCC(C)N(C(=O)Cn1nnc(-c2ccc(Cl)cc2)n1)C1CCS(=O)(=O)C1 (configuration not stated),0,0,0,0,0,0
CCNC(=O)Nc1ccc2c(c1)c(=O)n(C)n2CC=C(C)C,0,0,0,0,0,0
CCOc1ccc(-c2cn3c(n2)sc2cc(C(=O)NCCc4ccc(OC)c(OC)c4)ccc23)cc1,35µM,12µM,-,10µM,0,-
Oc1ccccc1C=NNC(=S)NN=Cc1ccccc1O,-,5.2µM,0,4.6µM,0,0
COc1cc(CN2C(=O)CC[C@@H]3CN(Cc4ccccn4)CC[C@@H]32)cc(OC)c1OC,-,0,-,0,-,-
CCOc1ccc(/C=C/C(O)=C2/C(=O)NC3(C)CC2c2ccccc2O3)cc1OC (configuration not stated),-,5.2µM,0,3.7µM,0,0
C=CC[C@@H](Cc1ccc(F)cc1)C(=O)OC[C@H]1CCCN1C(=O)[C@@H](CC=C)CC(=O)N[C@@H](CO)Cc1ccccc1,0,11.6µM,0,11.6µM,0,0
COCCNC(=S)N(CCc1c(C)[nH]c2ccc(F)cc12)Cc1ccco1,0,?,0,?,0,0
CCC(C)[C@@H](N)C(=O)N/N=C/c1ccc2ncccc2c1 (some centres not stated),0,0,0,13µM,0,0
CN(C(=S)Nc1ccccc1F)C1(c2ccccc2Cl)CCCCC1=O (configuration not stated),0,0,0,0,30,0
COc1ccc(-c2cc(NC(C)=O)c3ncc(-c4ccccc4)n3c2)c(OC)c1,0,?,0,0,0,0
O=C(CSc1nc(=O)n(Cc2ccccn2)c2c1CCC2)Nc1cccc(Cl)c1,0,?,-,?,0,-
Nc1ncnc(Nc2ccc(F)cc2)n1,0,0,0,0,0,0
O=C(CN1C(=O)NC2(CCCCCCC2)C1=O)NCc1ccc(Cl)cc1,0,0,?,0,0,0
COc1ccccc1N1CCN(Cc2cccc(OC)c2OC)CC1,0,?,0,0,0,0
Cc1cc(C)n(CC(O)COc2c(C)cccc2C)n1 (configuration not stated),0,0,0,0,0,0
